Screening results from PubChem.
Only some compounds are listed: those with a hit (about 4.2% of all), similar ones and a draw of the others.
AHR act = human AHR activation; AHR-responsive luciferase reporter cells, luminescence; AID 2796; P35869; 2.5% of 320,000 active; activation, % at 5 µM; in the data active = activation above about 47%;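 note: 0% = vehicle wells and 100% = reference agonist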
Target sequence (P35869 whole entry, looked up): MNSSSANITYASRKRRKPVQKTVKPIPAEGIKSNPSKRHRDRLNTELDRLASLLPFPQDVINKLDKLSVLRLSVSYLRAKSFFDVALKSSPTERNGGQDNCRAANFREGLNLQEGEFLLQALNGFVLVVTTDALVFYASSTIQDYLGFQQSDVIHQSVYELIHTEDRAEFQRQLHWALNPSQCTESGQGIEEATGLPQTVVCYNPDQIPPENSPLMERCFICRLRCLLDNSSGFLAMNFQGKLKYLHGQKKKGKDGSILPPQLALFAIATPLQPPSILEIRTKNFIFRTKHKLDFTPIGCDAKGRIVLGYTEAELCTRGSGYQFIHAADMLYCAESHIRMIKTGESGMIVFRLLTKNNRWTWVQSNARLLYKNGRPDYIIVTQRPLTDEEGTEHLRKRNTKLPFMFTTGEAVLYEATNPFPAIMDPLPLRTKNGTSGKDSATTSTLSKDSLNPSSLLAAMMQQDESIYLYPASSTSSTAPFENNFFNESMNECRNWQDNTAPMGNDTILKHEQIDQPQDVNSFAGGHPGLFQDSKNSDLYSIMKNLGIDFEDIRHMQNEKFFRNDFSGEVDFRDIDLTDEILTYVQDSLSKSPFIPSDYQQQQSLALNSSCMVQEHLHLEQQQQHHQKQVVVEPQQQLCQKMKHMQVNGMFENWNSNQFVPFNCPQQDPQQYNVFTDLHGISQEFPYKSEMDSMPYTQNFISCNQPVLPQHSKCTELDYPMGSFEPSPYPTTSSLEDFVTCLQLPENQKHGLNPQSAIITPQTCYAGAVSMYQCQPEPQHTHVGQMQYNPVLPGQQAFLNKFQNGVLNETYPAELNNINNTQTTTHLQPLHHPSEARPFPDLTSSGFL
GAA850 FXN act = frataxin GAA850 promoter activation; activation, % at 6 µM; 0.56% of 360,000 active; HEK293 lucGAA850 FXN promoter luciferase reporter, 24 h; percent of 10 µM SAHA response;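 active = activation above the average of all compounds screened plus 3 SD, cutoff fixed separately per campaign, cut at about 7.5% in these data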;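 note: 0% = DMSO wells and 100% = 10 µM SAHA wells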
Wnt act = activates Wnt/beta-catenin signaling in a reporter cell assay; activator, plate reader; activation, % at 9.35 µM; 1.2% of 300,000 active; AID 743398; in the data active = activation above about 30%, passing the limit was not always enough; inconclusive = no clear call, values can overlap the other calls;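 note: 0% = neutral control wells and 100% = positive control wells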
MITF act = activators of MITF-driven TRPM1 promoter activity in SK-MEL-5 cells; SK-MEL-5 TRPM1-promoter luciferase, 24 h; % of positive control, neutral wells = 0; activation, % at 12.5 µM; 0.75% of 300,000 active; AID 588334;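 active = mean activation of at least 80% with every replicate also reaching 80%; inconclusive = mean reaches 80% but some replicate falls short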;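 note: 0% = neutral control wells and 100% = parthenolide positive control wells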
esBAF inh = SWI/SNF esBAF complex inhibition; 2% of 350,000 active; AID 602393; mouse ES cells, Bmi1-luciferase knock-in reporter, 24 h; 100% = twice the neutral-well signal; reporter increase, % at 12.5 µM; in the data active = activation above about 40%; inconclusive = no clear call, values can overlap the other calls;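 note: 0% = median of the plate's neutral control wells and 100% = double that signal; a rise in the Bmi1 reporter signal indicates esBAF inhibition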
* hit, by the source's call; ? = inconclusive; · = no result given.

SMILES	AHR act	GAA850 FXN act	Wnt act	MITF act	esBAF inh
COc1ccccc1N1CCN(/N=C/c2ccc(Cl)c([N+](=O)[O-])c2)CC1	-2	5	9	27	44*
COc1cc(CNc2ccc3[nH]c(=O)[nH]c3c2)ccc1OCc1ccc(Cl)cc1	1	6	11	·	55*
Cc1cccc(S(=O)(=O)N2C[C@@H]3[C@H](c4ccccc42)[C@H](CO)N3C(=O)C2CC2)c1	·	·	·	·	0
C/C(=N\NC(=O)c1ccccc1C)c1ccc(NC(=O)c2cccs2)cc1	5	6	·	14	53*
Cc1cc(NC(=S)Nc2cccc3ccccc23)n[nH]1	52*	2	22	4	·
Cc1ccc(Cc2c(-c3ccccc3)nc3c(C)cc(Br)cn23)cc1	·	·	-1	·	·
Cc1ccc(NC2=C(Cl)C(=O)c3ccccc3C2=O)cc1	0	4	-12	-103	17
CN1C[C@@H]2[C@H](c3ccccc31)[C@@H](CO)N2C(=O)Nc1ccc(F)cc1	·	·	·	·	-2
O=C(c1ccc(-c2cccc(C(F)(F)F)c2)o1)N1CCOCC1	9	4	-1	57	71*
COc1cccc(NC(=O)N(C)C[C@H]2Oc3ncc(/C=C/c4ccccc4)cc3C(=O)N([C@H](C)CO)C[C@@H]2C)c1	·	·	·	·	10
Cn1c(=NC(=O)COc2ccccc2)sc2cccc(F)c21	-1	6	-2	63	57*
CCCc1ccc(-c2cc(NC(=O)CSc3n[nH]c(N)n3)n(-c3ccccc3)n2)cc1	6	3	·	?	64*
O=C(Nc1sc2c(c1C(=O)O)CCCC2)c1ccccc1Cl	1	1	6	-3	2
C[C@@H]1CN([C@H](C)CO)C(=O)c2cccc(NS(=O)(=O)c3cccs3)c2O[C@@H]1CN(C)S(C)(=O)=O	·	·	·	·	-3
CC(=O)Nc1cccc(/C(C)=N/Nc2nc3ccccc3s2)c1	61*	3	12	52	·
COc1cccc(NC(=O)N2C[C@H](O)COC[C@@H]3O[C@@H](CC(=O)NC4CCC4)CC[C@H]32)c1	·	·	·	·	1
Cc1cc(F)ccc1NC(=O)Nc1ccc2c(c1)OCO2	35	1	6	15	16
COc1ccc(NC(=S)NC(=O)Cc2ccccc2)c(OC)c1	48*	2	1	-13	-2
COCC(=O)Nc1ccc2c(c1)C(=O)N(C)C[C@H](OC)[C@@H](C)CN(C(=O)NC(C)C)[C@@H](C)CO2	·	·	·	·	-6
Cn1c(CCNC(=O)c2cc(COc3ccc(F)c(F)c3)on2)nc2ccccc21	5	4	-1	13	39
Cc1ccsc1C(=O)Nc1nnc(-c2ccco2)o1	2	3	·	·	43*
O=C(C[C@H]1CC[C@@H]2[C@H](COC[C@@H](O)CN2Cc2cccc(Cl)c2)O1)N1CCCCC1	·	·	·	·	1
C[C@@H]1CN([C@@H](C)CO)C(=O)c2cccc(NS(=O)(=O)c3cn(C)cn3)c2O[C@@H]1CN(C)Cc1ccc(C(F)(F)F)cc1	·	·	·	·	4
COCCNC(=O)C[C@H]1C[C@@H]2c3cc(NC(=O)NC4CCCC4)ccc3O[C@@H]2[C@@H](CO)O1	·	·	·	·	-2
COc1cc(OC)c(C(=O)NNC(=S)NC2CCCCC2)cc1OC	-11	-1	-3	2	·
SMILES	AHR act	GAA850 FXN act	Wnt act	MITF act	esBAF inh
COc1ccc(-c2nc3ccccc3o2)cc1NC(=O)c1ccc(Br)o1	77*	1	·	-9	13
CC(C)c1ccc(OCc2nc(-c3ccccn3)no2)c(Br)c1	0	7	76*	79	25
O=C(CN1C(=O)CC(c2ccccc2)=Nc2ccccc21)NCc1ccccc1	0	-1	·	-7	-2
Cc1cccc(/C=N/NC(=O)Cc2ccc(Cl)cc2)c1O	52*	1	-3	-12	-8
Oc1ccc(-c2cccc(-c3ccc(O)cc3)n2)cc1	1	0	25	·	48*
COc1cc(OC)cc(-c2nnc(SCC(=O)N(C(C)C)C(C)C)o2)c1	14	2	·	4	-3
Cc1cc(-c2ccccc2)nc2cc(C(=O)NCCCn3ccnc3)nn12	66*	1	·	13	1
O=C(Nc1ccccc1)c1cccc(C(=O)Nc2ccccc2)n1	2	-2	2	-7	-2
CC(C)c1nnc(NC(=O)c2cccs2)s1	53*	2	28	64	1
CCOC(=O)c1c(C)nc(-c2ccccc2)nc1NC(=O)CC	47*	3	·	9	·
O=C(c1ccc(-c2ccccc2Cl)o1)N1CCC1	·	3	20	?	84*
O=C(/C=C/c1ccc(Br)cc1)NC1CCCCCC1	3	5	13	74	30
CCOC(=O)C1=C(COC(=O)/C=C/c2ccccc2F)NC(=O)NC1C (configuration not stated)	-1	1	0	-3	-1
CCOCc1nnc(NC(=O)c2ccc(OC)cc2)s1	15	3	·	37	53*
COc1ccc(-c2n[nH]c(=S)n2/N=C/c2cccn2C)cc1	70*	1	0	·	·
Cc1oc2c(c1C(=O)c1ccccc1)C(=O)C(=O)c1ccccc1-2	64*	-1	·	15	?
COc1ccc(/C(N)=N/OC(=O)CSc2ccccc2)cc1OC	1	4	45*	55	?
C[C@H]1CN([C@@H](C)CO)C(=O)c2c(c3ccccc3n2C)-c2ccccc2CO[C@@H]1CN(C)S(=O)(=O)c1cccs1	·	·	·	·	-2
CC(=O)COc1cccc2ccc(/C=C/c3ccc(Br)s3)nc12	72*	2	-1	0	-2
COc1cc(/C=C/c2ccc3c(Br)cc(Br)c(O)c3n2)ccc1O	-1	1	-10	-21	6
Cc1cc(C)c(S(=O)(=O)Nc2cc(SCC(=O)O)c(O)c3ccccc23)cc1C	61*	·	·	·	·
CCN(c1ccccc1)S(=O)(=O)c1ccc(Cl)c(NC(=O)COC(=O)c2ccc(O)cc2)c1	1	2	15	0	·
Oc1ccc(-c2nccc(-c3cccs3)n2)cc1	70*	4	·	·	39
Clc1cccc(Cc2c(-c3cccc(Br)c3)nc3ccc(Cl)cn23)c1	·	·	0	·	39
Cc1ccc(NC(=O)c2nsc(Cl)c2Cl)cc1	69*	4	-1	·	?
SMILES	AHR act	GAA850 FXN act	Wnt act	MITF act	esBAF inh
Cc1ccc(C(=O)Nc2nc(-c3ccc4c(c3)OCCO4)cs2)o1	·	0	-1	·	20
CC(SCc1ccccc1)C(=O)Nc1ccccc1 (configuration not stated)	0	0	37*	5	-1
CSc1ccccc1NC(=O)c1cnc2scc(C)n2c1=O	65*	3	0	41	20
O=C(O)c1cccc(-c2csc(C(O)c3ccccc3)n2)c1 (configuration not stated)	·	1	35*	·	43*
Cc1ccc(CNc2nc3ccccc3n2C)o1	18	3	9	·	42*
COc1ccccc1Nc1nnc(SCC2CCCCO2)s1 (configuration not stated)	-6	-1	4	-2	·
O=C(Nc1ccc(F)c(Cl)c1)c1ccc2c(=O)n3c(nc2c1)CCCCC3	1	1	?	·	12
Cc1ccc(NC(=O)c2cc(=O)[nH]c3ccccc23)cc1	76*	3	-2	-8	5
Cn1cncc1C#Cc1ccc2cc(C(C)(C)O)oc(=O)c2c1	43	2	3	19	13
